Shown is part of a subset that was picked to be rich in hits.
Methyltransferases: Primary Screen for Target Class Profiling of Small Molecule Inhibitors of Methyltransferases | purified enzyme, MTase-Glo SAH luminescence; stronger effect = lower value | 3.9% of 25,000 active | calls only at 40 µM; call rule not given here
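Each enzyme was assayed with SAM and its substrate. SAH formation detected by MTase-Glo luminescence; single-point 40 uM screen[…].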
* hit, by the source's call; i = inactive; + = active, no number. % is set by controls: 0 for no effect and ±100 for the full control effect.

SMILES | Methyltransferases
CC(C)CCn1c(=O)c2ccc(C(=O)NC(C)C)cc2n2c(=O)n(CC(N)=O)nc12 | i
COc1ccc(Cn2c(=O)c3ccccc3n3c(-c4cccc(Cl)c4)nnc23)cc1 | i
CN(C)CCCn1cc(C2=C(c3c[nH]c4ccccc34)C(=O)NC2=O)c2ccccc21 | +
Oc1ccc(CNc2ccccc2F)c2cccnc12 | +
COc1ccc(-c2cc3n(n2)CC(C)(C(=O)NCc2ccccc2)N(c2cccc(SC)c2)C3=O)cc1 (configuration not stated) | i
COc1ccccc1CNC(=O)C1(C)Cn2nc(-c3ccccc3)cc2C(=O)N1Cc1ccc2c(c1)OCO2 (configuration not stated) | i
Cc1cc(C)cc(NC(=O)CSc2nnc3n(CCCOC(C)C)c(=O)c4ccccc4n23)c1 | i
CCOc1ccc(N2C(=O)c3cc(-c4ccco4)nn3CC2(C)C(=O)NC2CCCCCC2)cc1 (configuration not stated) | i
O=C(/C=C/c1ccc(O)cc1)O[C@@H]1C[C@@](O)(C(=O)O)C[C@@H](O)[C@@H]1O | i
O=C(NC1CCCC1)c1ccc(OC2CCN(CCCC(F)(F)F)CC2)c(Cl)c1 | i
CSc1ccc(CCN2C(=O)c3ccc(-c4ccco4)n3CC2(C)C(=O)NC2CCCCC2)cc1 (configuration not stated) | i
COc1cccc(Nc2ncc3c(n2)C(C)(C(=O)N2CCN(c4ccccn4)CC2)CC3)c1 (configuration not stated) | i
CC(C)CCN1C(=O)c2cc3sccc3n2CC1(C)C(=O)NC1CCCCCC1 (configuration not stated) | i
CCC1c2cccn2-c2sc3c(c2CN1C(=O)Nc1cc(OC)ccc1OC)CCCC3 (configuration not stated) | i
CC1(C(=O)NC2CCCCC2)Cn2c(ccc2-c2ccco2)C(=O)N1CCc1ccccc1Cl (configuration not stated) | i
Cc1ccccc1NC(=O)CSc1nnc2n(CCC(C)C)c(=O)c3ccccc3n12 | i
CN1C(=O)c2cc(C(=O)NCc3ccccc3Cl)nn2CC1(C)C(=O)NCc1ccccc1 (configuration not stated) | i
CCCn1c(=O)c2ccc(C(=O)NC(C)C)cc2n2c(SCc3cccc(F)c3)nnc12 | i
Cc1ccc(C(=O)O)c2c1N[C@H](c1cccc(Cl)c1)C1CC=CC21 (some centres not stated) | +
O=C(NCc1ccccc1Cl)c1ccc2c(=O)nc3c(-c4ccc(F)cc4)n[nH]n3c2c1 | i
CC(C)OCCCNC(=O)CCCc1nnc2n3nc(-c4ccccc4)nc3c3ccccc3n12 | i
O=C(COc1ccc2c(-c3ccccc3)cc(=O)oc2c1)c1ccc(Cl)cc1 | i
O=S(=O)(c1cccc(-c2nc(-c3ccccc3)no2)c1)N1CCN(c2ccc(Cl)cc2)CC1 | i
CN1C(=O)c2cc(C(=O)N3CCC(C(N)=O)CC3)nn2CC1(C)C(=O)NC1CCCCCC1 (configuration not stated) | i
COCC(=O)N(C)Cc1ccc(F)cc1 | i
SMILES | Methyltransferases
O=C1Cc2c([nH]c3ccc(Br)cc23)-c2ncccc2N1 | +
CCOC(=O)Cn1cccc1-c1nc(-c2ccc(OC)cc2)c(-c2ccc(OC)cc2)s1 | +
O=C(CCn1ccc2cc(S(=O)(=O)N3CCCCC3)ccc21)N1CCN(c2ccccc2F)CC1 | i
COC(=O)c1ncn2c1C(=O)N(CCc1cccs1)C(C)(C(=O)NC1CCCCC1)C2 (configuration not stated) | i
COc1ccc(NC(=O)N2CCn3c(C)ccc3C2C(C)C)cc1OC (configuration not stated) | i
CCCn1c(=O)c2ccc(C(=O)NC(C)C)cc2n2c(=O)n(CC(=O)Nc3ccccc3)nc12 | i
Cc1sc2ncn(CC(=O)NCc3cccs3)c(=O)c2c1S(=O)(=O)N1CCC(C)CC1 | i
O=C(NCC1CCN(c2cc(-c3ccccc3)[nH]n2)CC1)c1ccc2nc[nH]c2c1 | i
CC1OC(OC2C(O)COC(O[C@@H]3[C@@H](O)[C@@H](O)[C@H](OC4C(OC(=O)[C@]56CCC(C)(C)CC5C5=CCC7[C@@]8(C)C[C@H](O)[C@H](OC9OC(CO)C(O)C(O)C9O)[C@@](C)(CO)C8[C@H](O)C[C@@]7(C)[C@]5(C)CC6)OCC(O)C4O)O[C@H]3C)C2O)C(O)C(O)C1O (some centres not stated) | i
COc1cc(/C=C/C(=O)OC2CC3CCC2(C)C3(C)C)ccc1O (configuration not stated) | i
CN(C)[C@@H]1C[C@@H](CO)N(C(=O)c2csc3nc(-c4ccccc4Cl)cn23)C1 | i
CC(C)(C)c1cc2n(n1)CC(C)(C(=O)NC1CCCCCC1)N(c1ccc(F)cc1F)C2=O (configuration not stated) | i
O=C(NCCc1ccc(Cl)cc1)c1ccc2c(=O)nc3c(-c4ccccc4F)n[nH]n3c2c1 | i
O=c1c2ccccc2n2c(=O)n(Cc3ccc(Cl)cc3)nc2n1Cc1ccc(F)cc1 | i
CCOC(=O)c1cc2n(n1)CC(C)(C(=O)NC1CCC(C)CC1)N(c1ccc(C)c(Cl)c1)C2=O (configuration not stated) | i
CC1(C(=O)NC2CCCCC2)Cn2c(cc3occc32)C(=O)N1Cc1ccccc1Br (configuration not stated) | i
Cc1c(OCc2cccc(-c3ccc(C(=O)O)cc3)c2)cc2c(c1C)C(=O)C(C1CCCC1)C2 (configuration not stated) | +
O=C(NCc1ccccc1F)c1ccc2c(=O)nc3c(-c4ccccc4)n[nH]n3c2c1 | i
CC(C)CCn1c(=O)c2ccc(C(=O)NC(C)C)cc2n2c(=O)n(CC(=O)c3ccccc3)nc12 | i
COC(=O)c1ccc2c(=O)[nH]c3c(C(=O)NCCC(C)C)sc(=S)n3c2c1 | i
Cc1ccc(CN2C(=O)c3cc(-c4ccccc4)nn3CC2(C)C(=O)NCc2ccccc2)cc1 (configuration not stated) | i
C=C1C(=O)OC[C@@H]1C/C=C(\C)CC1CC(C)C(=O)O1 (some centres not stated) | +
COc1ccc(NC(=O)Cn2nc3nc(Nc4ccc(F)cc4)ccn3c2=O)cc1F | i
Cc1ccccc1CN1C(=O)c2ccc(-c3ccco3)n2CC1(C)C(=O)NC1CCCC1 (configuration not stated) | i
O=C(O)/C=C/c1ccc(O)c(O[C@@H]2O[C@H](CO)[C@@H](O)[C@H](O)[C@H]2O)c1 | i
SMILES | Methyltransferases
CC1CCN(CCCNC(=O)CCc2nnc3n(Cc4ccc(F)cc4)c(=O)c4ccccc4n23)CC1 | +
CC(=O)OC/C(=C/C(=O)O)CC[C@@H]1C(C=O)=CC[C@@H]2C(C)(C)CCC[C@@]12C | +
Cc1ccc(Cn2c(=O)c3ccccc3n3c(SCc4ccccc4)nnc23)cc1 | i
COc1cc2ncnc(Nc3cccc(Cl)c3)c2cc1OC | +
C=C[C@H]1[C@H](O[C@@H]2O[C@H](CO)[C@@H](O)[C@H](O)[C@H]2O)OC=C(C(=O)OC)[C@H]1C/C=C(/C=O)[C@@H]1C(C(=O)OC)=CO[C@@H](O[C@@H]2O[C@H](CO)[C@@H](O)[C@H](O)[C@H]2O)[C@@H]1C=C | +
COc1cc([C@@H]2Oc3c(OC)cc(CCCO)cc3[C@@H]2CO[C@@H]2O[C@H](CO)[C@@H](O)[C@H](O)[C@H]2O)ccc1O | i
CC(C)(O)CCc1cccc(C(=O)NCCCc2ccccn2)c1 | i
COC(=O)NCCNC(=O)c1cccc(-c2ccc(SC)cc2)c1 | i
CCN(Cc1nccn1C)C(=O)c1ccc(N2CCC(COC)C2)nc1 (configuration not stated) | i
CC1(CO)CC[C@]2(C(=O)O[C@@H]3O[C@H](CO)[C@@H](O)[C@H](O)[C@H]3O)CC[C@]3(C)C(=CCC4[C@@]5(C)C[C@H](O)[C@H](O[C@@H]6OC[C@@H](O)[C@H](O)[C@H]6O)[C@@](C)(CO)C5CC[C@]43C)C2C1 (some centres not stated) | +

Screens from PubChem.
